Bioassay records: PubChem BioAssay, Broad Institute
Only some compounds are listed: those with a hit (about 4.1% of all), similar ones and a draw of the others.
ALR inh: inhibitors of human sulfhydryl oxidase ALR; 290,000 tested, 3.8% active; inhibition, % (no concentration beside the values); purified ALR, DTT oxidation, H2O2 HRP-luminol luminescence; AID 485317; P55789;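 active means mean replicate inhibition above about 79%, with every replicate also reaching it, limit read from the data; inconclusive means only one of the two criteria met; inactive means mean below limit and not every replicate reaching it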
PglD DTNB: blocks C. jejuni PglD acetyltransferase activity | inhibition, % at 12.5 µM | 360,000 tested, 0.098% active | purified PglD enzyme, DTNB colorimetric CoA detection; in the data active means inhibition above about 16%, passing the limit was not always enough; inconclusive means no clear call, values can overlap the other calls
NSD2 HMT inh: blocks human histone methyltransferase NSD2 | 310,000 tested, 0.54% active | NSD2 peptide methylation, AlphaScreen, 120 min | inhibition, % at 12.5 µM | O96028; in the data active means inhibition above about 50%
HIV Env fusion: HIV envelope-mediated fusion inhibition. inhibition, % at 12.3 µM. HeLa-JRFL Env/CEM21 cell fusion, luciferase. 360,000 tested, 1.1% active;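 active means mean replicate inhibition score of at least 50 and every replicate individually at or above 50; inconclusive means only one of the two criteria met; inactive means mean below 50 and not all replicates reaching 50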
Casp6 inh: inhibitors of human caspase-6; P55212; purified caspase-6, Z-VEID-R110 cleavage fluorescence; inhibition, % at 12.5 µM; 350,000 tested, 0.53% active; AID 686996;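 active means mean inhibition across replicates at least about 35%, with every replicate also reaching that limit, limit read from the data; inconclusive means only one of the two criteria met; inactive means neither criterion met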
F508del corr: CFTR F508del correction in bronchial cells | CFBE cells, YFP halide quenching; stimulated with forskolin plus potentiator P3; % fluorescence drop versus neutral controls | activity (quench increase), % at 7.58 µM | 350,000 tested, 0.36% active | AID 720511;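 active means mean added fluorescence quench of at least 8% versus neutral control, with both replicates also reaching 8%; inconclusive means only one of the mean or replicate conditions met; inactive means mean below 8% and not both replicates reaching 8%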;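 further: cells transiently co-express mutant CFTR-F508del with the halide-sensitive YFP; corrector assay measuring rescue of mutant channel to the surface after 24 h compound exposure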
Of the large screens only hits and unclear results are named; the others gave an inactive call; [ ] = remark or other dose.

COc1ccc(CN(C)C[C@H]2Oc3ccc(NC(=O)C4CCCCC4)cc3CC(=O)N([C@H](C)CO)C[C@@H]2C)cc1	none (no result: ALR inh, NSD2 HMT inh)
Cc1nc(C)c(/C(O)=C\c2nc3ccc([N+](=O)[O-])cc3oc2=O)o1	ALR inh 99
Cc1csc(NC(=O)CSc2nncc(=O)n2N)n1	ALR inh 98
COc1ccc(-c2nc(NC(=O)c3ccc(OCC(=O)N4CCOCC4)c(OC)c3)sc2C)cc1	ALR inh 96 (no result: PglD DTNB, Casp6 inh)
O=C(COC(=O)/C=C/C(=O)N1CCN(c2ccccc2)CC1)NCc1ccc(F)cc1	none
CC1OC(OCC2OC(Oc3c(-c4ccc(O)cc4)oc4cc(O)cc(O)c4c3=O)C(O)C(O)C2O)C(O)C(O)C1O (stereo unspecified)	Casp6 inh 54 (no result: NSD2 HMT inh, HIV Env fusion)
COc1cc(C(=O)c2ccccc2)c(OC)cc1C(=O)Nc1ccc(O)cc1	ALR inh 100 (no result: PglD DTNB, F508del corr)
Cc1ccc2nc3sc(C(=O)N4CCOCC4)c(N)c3cc2c1	HIV Env fusion 74 (no result: ALR inh, Casp6 inh, F508del corr)
C=CCSc1nnc2c(n1)OC=Nc1ccccc1-2	none (no result: HIV Env fusion, Casp6 inh, F508del corr)
O=C(C[C@@H]1CC[C@@H](NS(=O)(=O)c2ccccc2)[C@@H](CO)O1)N1CCN(c2ccccc2)CC1	none (no result: ALR inh, PglD DTNB, NSD2 HMT inh, HIV Env fusion)
CO[C@@H]1CN(C)C(=O)c2ccc(NC(=O)c3ccccc3)cc2OC[C@H](C)N(C(C)=O)C[C@@H]1C	none (no result: ALR inh, PglD DTNB, NSD2 HMT inh)
Cc1ccccc1OCC(=O)NCCc1nc2ccccc2[nH]1	ALR inh 99 (no result: F508del corr)
COc1ccccc1/C=C1\SC(=S)N(CCC(=O)Nc2cccc(O)c2)C1=O	HIV Env fusion 70
Nc1ccc2nc(NC(=O)C3CCCCC3)sc2c1	ALR inh 99
CO[C@H]1CN(C)C(=O)c2cc(NC(=O)c3ccccc3F)ccc2OC[C@H](C)N(C(=O)c2ccccc2F)C[C@H]1C	none (no result: ALR inh, NSD2 HMT inh, HIV Env fusion)
CN1C(=O)c2cc(NC(=O)c3cccc(F)c3)ccc2OC[C@H]2O[C@H](CC(=O)N3CCc4ccccc4C3)CC[C@H]21	none (no result: ALR inh, NSD2 HMT inh, HIV Env fusion)
CCCNC(=O)[C@H]1[C@H](CO)[C@H]2Cn3c(ccc(-c4cccc(C(=O)N(C)C)c4)c3=O)[C@@H]1N2	none (no result: ALR inh, NSD2 HMT inh, HIV Env fusion)
COC(=O)C[C@@H]1C[C@@H]2c3cc(NC(=O)Nc4ccc(OC)cc4)ccc3O[C@@H]2[C@H](CO)O1	none (no result: ALR inh, NSD2 HMT inh, Casp6 inh)
O=C(O)c1ccc(-c2nc(-c3ccccc3)c(-c3ccccc3)[nH]2)cc1	ALR inh 98 (no result: PglD DTNB)
COc1ccc(C(=O)/C=C/c2ccc(O)cc2)cc1	ALR inh 98 (no result: NSD2 HMT inh, HIV Env fusion)
COc1ccc(-c2coc3c(C(=O)NCc4cccc(Cl)c4)cccc23)c(C)c1	HIV Env fusion inconclusive (no result: ALR inh)
O=c1[nH][nH]c(-c2ccccc2)c1-c1ccccc1	none (no result: ALR inh)
CSc1ccc(-c2nc(CSCC(=O)N3CCOCC3)c(C)o2)cc1	ALR inh 98 (no result: F508del corr)
CN(C)c1ccc(CNC(=O)c2cc(S(=O)(=O)N3CCOCC3)cn2C)cc1	ALR inh 98 (no result: NSD2 HMT inh)
COc1ccc2c3c(n(C)c2c1)[C@@H](CO)N(C(=O)c1ccc(F)cc1)CC31CCN(C(C)=O)CC1	none (no result: ALR inh, PglD DTNB, NSD2 HMT inh, HIV Env fusion, Casp6 inh)
C[C@@H]1CN([C@@H](C)CO)C(=O)c2cc(NC(=O)C3CC3)ccc2O[C@@H]1CN(C)C(=O)Nc1ccccc1	none (no result: ALR inh, NSD2 HMT inh)
N#CC1=C(N)OC2=C(CCc3ccccc32)C1c1ccccc1Cl (stereo unspecified)	F508del corr 10 (no result: HIV Env fusion)
S=c1[nH]nc(COc2ccccc2)n1/N=C/c1ccccn1	none (no result: NSD2 HMT inh, HIV Env fusion, Casp6 inh, F508del corr)
CNC(=S)NNc1nncc2ccccc12	ALR inh 106.1
O=C(Nc1nnc(C2=COCCO2)o1)c1ccc(S(=O)(=O)N2CCOCC2)cc1	none (no result: PglD DTNB)
Cn1cc(Cl)c(-c2n[nH]c(=S)n2-c2ccc(F)cc2)n1	ALR inh 88 (no result: PglD DTNB, F508del corr)
COc1cc(/C=N/NC(=O)c2cccc([N+](=O)[O-])c2)ccc1O	ALR inh 99 (no result: PglD DTNB)
C[C@@H]1CN([C@H](C)CO)C(=O)c2cc(NC(=O)Cc3ccccc3)ccc2O[C@@H](C)CCCCO[C@H]1CN(C)S(=O)(=O)c1ccc(Cl)cc1	none (no result: ALR inh, NSD2 HMT inh)
COCCn1nnnc1C(CC(C)C)N1CCN(c2ccccc2)CC1 (stereo unspecified)	ALR inh 93.3 (no result: Casp6 inh, F508del corr)
Cc1ccc2c(c1)[C@H]1[C@H](CO2)[C@H](c2ccccc2)[C@]2(C)C(=O)N(Cc3ccco3)CC(=O)N12	none (no result: NSD2 HMT inh)
C[C@H](CO)N1C[C@H](C)[C@@H](CN(C)S(C)(=O)=O)Oc2cc(C3=CCCC3)ccc2S1(=O)=O	none (no result: ALR inh, PglD DTNB, NSD2 HMT inh, Casp6 inh)
Cc1ccsc1-c1n[nH]c(=S)n1CC(C)C	ALR inh 94 (no result: Casp6 inh, F508del corr)
CCCCC[C@@H](/C=C/C1C(=O)C=C[C@H]1C/C=C\CCCC(=O)O)OC(C)=O (stereo partly specified)	Casp6 inh 48 (no result: ALR inh, NSD2 HMT inh)
O=C(Nc1cccc(F)c1)N1CCCCN2[C@H](CO)[C@@H](c3ccc(-c4ccccc4F)cc3)[C@H]2C1	none (no result: ALR inh, NSD2 HMT inh, HIV Env fusion)
CCCNC(=O)Nc1ccc2c(c1)C(=O)N(C)[C@@H]1CC[C@H](CC(=O)NCCCN(C)C)O[C@H]1CO2	none (no result: ALR inh, NSD2 HMT inh, HIV Env fusion)
C[C@@H]1CCCCO[C@@H](CN(C)S(C)(=O)=O)[C@H](C)CN([C@@H](C)CO)C(=O)c2cc(NC(=O)Cc3ccccc3)ccc2O1	none (no result: ALR inh, NSD2 HMT inh)
C[C@H]1CN([C@@H](C)CO)S(=O)(=O)c2ccc(C3=CCCCC3)cc2O[C@@H]1CN(C)C(=O)Cc1ccncc1	F508del corr 8.5 (no result: ALR inh, NSD2 HMT inh, HIV Env fusion)
COCCNC(=O)CS(=O)Cc1nc(-c2ccc(OC)cc2)oc1C (stereo unspecified)	ALR inh 99 (no result: NSD2 HMT inh)
COc1ccc(NC(=O)CSc2nc3ccsc3c(=O)n2Cc2ccccn2)c(OC)c1	ALR inh 95.8 (no result: PglD DTNB, NSD2 HMT inh)
CC1CCC(C(C)C)C2=C1C(C#N)(C#N)C(C#N)(C#N)C(c1ccccc1)N2 (stereo unspecified)	ALR inh 94.4 (no result: HIV Env fusion, Casp6 inh, F508del corr)
CCOc1cc(CNc2ccccc2SC)ccc1O	ALR inh 80.3 (no result: PglD DTNB, NSD2 HMT inh, HIV Env fusion, Casp6 inh, F508del corr)
C[C@H](O)C#Cc1cnc2c(c1)C(=O)N([C@H](C)CO)C[C@H](C)[C@@H](CN(C)C(=O)c1ccc(F)cc1)O2	none (no result: ALR inh, NSD2 HMT inh)
C[C@@H]1CCCCO[C@H](CN(C)CC2CCCCC2)[C@@H](C)CN([C@H](C)CO)C(=O)c2cc(NC(=O)Nc3ccc4c(c3)OCO4)ccc2O1	none (no result: ALR inh, NSD2 HMT inh)
O=C(CCN1C(=O)c2ccccc2S1(=O)=O)N1CCN(c2ccccc2)CC1	ALR inh 88 (no result: HIV Env fusion, Casp6 inh, F508del corr)
O=C(O)c1cc(O)ccc1-c1ccc(O)cc1	ALR inh 98 (no result: Casp6 inh, F508del corr)
CCC(O)(CC)C(=O)NN(C(=O)Nc1csc2c1CCCC2)c1ccccc1	HIV Env fusion 62 (no result: Casp6 inh, F508del corr)
COc1ccc(NC2CCCN(C(=O)CCN3CCCO3)C2)cc1 (stereo unspecified)	ALR inh 95.7
